In the supplement of paper PMC8253809:

What was measured:
Assay in all cases: growth inhibition (% activity, log2 RLU normalised to DMSO / staurosporine); higher = more growth inhibition
Conditions in all cases: 33 µM
DIPGX29 = test system: DIPGX29 (H3.3 K27M diffuse intrinsic pontine glioma line)
Method in brief: (§1)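 The growth-inhibition value is the median over replicates. pHGG cell lines and H9-derived neural stem cells on Geltrex-coated 384-well plates received approved drugs by pin tool at a single final concentration of about 33 μM, in triplicate, for 7 days at 37 °C, 5% CO2. CellTiter-Glo luminescence was log2-transformed and normalised per plate to % activity between solvent and positive control wells.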

DIPGX37 = test system: DIPGX37 (H3.3 K27M diffuse intrinsic pontine glioma line)
Method in brief: as §1

DIPGX7 = test system: DIPGX7 (H3.3 K27M diffuse intrinsic pontine glioma line)
Method in brief: as §1

DIPGX9 = test system: DIPGX9 (diffuse intrinsic pontine glioma line)
Method in brief: as §1

HGGX39 = test system: HGGX39 (paediatric high-grade glioma line)
Method in brief: as §1

HGGX6 = test system: HGGX6 (H3.3 G34R paediatric high-grade glioma line)
Method in brief: as §1

HNSC = test system: HNSC
Method in brief: as §1

SUDIPGIV = test system: SUDIPGIV (diffuse intrinsic pontine glioma line)
Method in brief: as §1

SUDIPGVI = test system: SUDIPGVI (diffuse intrinsic pontine glioma line)
Method in brief: as §1

SUDIPGXIII = test system: SUDIPGXIII (diffuse intrinsic pontine glioma line)
Method in brief: as §1

Compound | growth inhibition (DIPGX29) [%] | growth inhibition (DIPGX37) [%] | growth inhibition (DIPGX7) [%] | growth inhibition (DIPGX9) [%] | growth inhibition (HGGX39) [%] | growth inhibition (HGGX6) [%] | growth inhibition (HNSC) [%] | growth inhibition (SUDIPGIV) [%] | growth inhibition (SUDIPGVI) [%] | growth inhibition (SUDIPGXIII) [%]
CCn1cc(C(=O)O)c(=O)c2cnc(N3CCCC3)nc21 | -2.15 | -2.01 | -0.632 | -0.749 | -1.43 | 0.0128 | -2.86 | -0.463 | -0.722 | -2.7
O=C(CCCN1CCC(O)(c2ccc(Cl)cc2)CC1)c1ccc(F)cc1 | 0.532 | 0.49 | 2.11 | 2.82 | 5.5 | 1.74 | 2.33 | 2.23 | 0.854 | 1.18
CCCNC(=O)NS(=O)(=O)c1ccc(Cl)cc1 | 2.28 | 4.25 | 2.73 | 6.15 | 3.29 | 2.21 | 9.27 | 2.61 | 2.64 | 0.944
CCCCNc1ccc(C(=O)OCCN(C)C)cc1 | -1.31 | -0.907 | 0.627 | -0.979 | 5.11 | 4.5 | 0.385 | -0.481 | -2.2 | 1.02
CO[C@H]1C[C@@H]2CC[C@@H](C)[C@@](O)(O2)C(=O)C(=O)N2CCCC[C@H]2C(=O)O[C@H]([C@H](C)C[C@@H]2CC[C@@H](O)[C@H](OC)C2)CC(=O)[C@H](C)/C=C(\C)[C@@H](O)[C@@H](OC)C(=O)[C@H](C)C[C@H](C)/C=C/C=C/C=C/1C | 6.5 | 0.955 | 6.15 | 16.4 | 10.5 | 10.3 | 10.4 | 4.5 | 6.53 | 0.792
NC(=O)N/N=C/c1ccc([N+](=O)[O-])o1 | 0.652 | 0.147 | 0.615 | 0.733 | 1.49 | 0.622 | 2.46 | -1.17 | 1.04 | -0.395
[O-][n+]1cccc(CO)c1 | -0.666 | 1.68 | -0.893 | -0.317 | 0.747 | 0.543 | -0.142 | -0.682 | -0.214 | 2.91
O=C1O[C@H]([C@@H](O)CO)C([O-])=C1O.[Na+] | -5.78 | -2.29 | -0.532 | -4 | -3.28 | -5.19 | 6.78 | -3.14 | -6.63 | 2.95
CN1CCC(=C2c3ccccc3CCc3cccnc32)CC1 | -2.68 | 0.139 | 0.133 | -1.74 | -1.55 | -5.77 | 24.2 | -1.91 | -8.64 | 1.19
CN(C)CCCN1c2ccccc2Sc2ccc(Cl)cc21 | -1.92 | -1.4 | 0.129 | -1.08 | 0.279 | -2.17 | 24.1 | -0.706 | -5.1 | 2.77
Nc1nc(N)c2nc(-c3ccccc3)c(N)nc2n1 | 5.33 | 1.67 | 1.42 | 1.23 | 3.58 | 1.3 | 3.87 | 3.03 | 5.65 | 0.714
CCCCCCCCCCCCCCCCCCCCCCO | 0.193 | 0.0924 | -0.407 | 0.0399 | -0.179 | 0.445 | 1.03 | -1.18 | 1.92 | 1.68
O=C1[C@H](CC[C@H](O)c2ccc(F)cc2)[C@@H](c2ccc(O)cc2)N1c1ccc(F)cc1 | 0.15 | -1.79 | 1.88 | -0.813 | -0.454 | -1.33 | -0.443 | -2.25 | -5.97 | 0.864
Nc1nc(=O)[nH]cc1F | 1.91 | 1.71 | 2.65 | 3.09 | 1.88 | 1.43 | 1.22 | 0.252 | 2.66 | -3.23
Cc1onc(-c2ccccc2Cl)c1C(=O)N[C@@H]1C(=O)N2[C@@H]1SC(C)(C)[C@@H]2C(=O)O | -0.728 | -0.729 | -0.308 | -1.05 | -0.725 | 1.07 | -1.87 | -0.916 | -0.387 | -9.34
c1cnc2cc3c(cc2n1)[C@@H]1CNC[C@H]3C1 | 1.18 | -2.8 | 1.78 | 0.684 | 0.561 | 1.15 | 0.349 | -0.44 | -0.35 | -1.07
NCC1OC(OC2C(N)CC(N)C(OC3OC(CO)C(O)C(N)C3O)C2O)C(N)C(O)C1O (stereo not given) | -1.38 | 0.63 | 0.452 | -1.1 | 1.6 | -1.9 | 30.8 | -0.143 | -4.48 | -1.57
CC(=O)NS(=O)(=O)c1ccc(N)cc1 | 0.584 | 1.84 | 0.329 | 0.364 | 1.9 | 2.46 | -1.34 | -0.27 | 0.507 | 0.27
CS(=O)(=O)c1ccc(C(=O)Nc2ccc(Cl)c(-c3ccccn3)c2)c(Cl)c1 | 2.56 | 2.2 | 3.42 | 7.16 | 5.46 | 2.09 | 4.02 | 0.0205 | 4.38 | -0.808
COc1ccc2cc(CCC(C)=O)ccc2c1 | -3.29 | -0.34 | 1.11 | -2.24 | 0.174 | -2.89 | 31.7 | -0.544 | -8.13 | 3.04
COC(=O)Nc1nc2cc(C(=O)c3ccc(F)cc3)ccc2[nH]1 | 5.17 | 7.48 | 3.54 | 6.48 | -0.271 | 3.94 | 63.6 | -1.42 | 0.822 | 5.19
CC(C)[C@H](N)C(=O)OCC(CO)OCn1cnc2c(=O)[nH]c(N)nc21 (stereo not given in full) | -0.214 | 1.96 | -0.125 | 0.141 | 0.816 | -2.7 | 0.0503 | 0.2 | -2.51 | 1.45
